# Laboratory results reported in PubChem BioAssay (NCATS).
# Results filed as inconclusive are left out. A call without a number means that no potency is given here. Activity calls are given as the source filed them. Calls follow the shape of the dose curve; as a rule, active = well fitted inhibition curve with a large enough effect; inconclusive = small, poorly fitted or top-dose-only effect; inactive = flat fitted curve, though single readings scatter.
# Experiments:
# Experiment in all cases: qHTS profiling for inhibitors of Plasmodium falciparum proliferation (AID 504749); also: nearly all actives have a fitted effect of over 60% in size
# Settings in all cases: P. falciparum in erythrocytes, SYBR Green DNA, 72 h; series mostly up to 28.7 µM
# P94_40 = tested on: P94_40
# Summary of the method: (§1)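 Parasite proliferation within erythrocytes, 72 h exposure. Endpoint: SYBR Green I fluorescence after overnight lysis at room temperature. Controls: 0.29 uM artemisinin, DMSO.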
# PAD = tested on: PAD
# Summary of the method: as §1
# PC15 = tested on: PC15
# Summary of the method: as §1
# PC26 = tested on: PC26
# Summary of the method: as §1
# PC49 = tested on: PC49
# Summary of the method: as §1
# SC27B = tested on: SC27B
# Summary of the method: as §1
# TAB109 = tested on: TAB109
# Summary of the method: as §1
# TAB113 = tested on: TAB113
# Summary of the method: as §1
# TAB165 = tested on: TAB165
# Summary of the method: as §1
# W2 = tested on: W2
# Summary of the method: as §1
# Potency is read from the fitted curve at half-maximal effect.
Structure (SMILES),Potency (P94_40),Potency (PAD),Potency (PC15),Potency (PC26),Potency (PC49),Potency (SC27B),Potency (TAB109),Potency (TAB113),Potency (TAB165),Potency (W2)
COC(=O)C1=C(C)NC(C)=C(C(=O)OC)C1c1ccccc1[N+](=O)[O-],inactive,inactive,inactive,inactive,inactive,inactive,inactive,inactive,inactive,inactive
Cc1cc(O)cc2c1O[C@](C)(CCC[C@H](C)CCC[C@H](C)CCCC(C)C)CC2,inactive,inactive,inactive,inactive,inactive,inactive,inactive,inactive,inactive,inactive
CC(=O)c1ccc2c(c1)N(CCCN(C)C)c1ccccc1S2,inactive,inactive,inactive,inactive,inactive,inactive,inactive,inactive,inactive,1.02 µM (active)
O=c1[nH]c(=O)c2[nH]c(=O)[nH]c2[nH]1,inactive,inactive,inactive,inactive,inactive,inactive,inactive,–,inactive,inactive
CCCCCCCCCCCCCCCC(=O)NCCO,inactive,inactive,inactive,inactive,inactive,inactive,inactive,inactive,inactive,inactive
COc1cc2[nH]c(=O)[nH]c(=O)c2cc1OC,inactive,inactive,inactive,inactive,inactive,inactive,inactive,inactive,inactive,inactive
Cc1cc2c(cc1S(N)(=O)=O)S(=O)(=O)CCC2,inactive,inactive,inactive,inactive,inactive,inactive,inactive,inactive,inactive,inactive
CCCCc1ncc(/C=C(\Cc2cccs2)C(=O)O)n1Cc1ccc(C(=O)O)cc1,inactive,inactive,inactive,inactive,inactive,inactive,inactive,inactive,inactive,inactive
O=C1c2c(O)cccc2Cc2cccc(O)c21,inactive,inactive,inactive,inactive,inactive,inactive,inactive,inactive,inactive,inactive
Nc1ccc(S(=O)(=O)NC(=O)c2ccccc2)cc1,inactive,inactive,inactive,inactive,inactive,inactive,inactive,inactive,inactive,inactive
O=C1NC(=O)[C@@]2(CCOc3ccc(F)cc32)N1,inactive,inactive,inactive,inactive,inactive,inactive,inactive,inactive,inactive,inactive
Oc1cn2c(n1)Nc1ccc(Cl)c(Cl)c1C2,inactive,inactive,inactive,inactive,inactive,inactive,inactive,inactive,inactive,inactive
O=C1OC(OC(=O)c2cccnc2Nc2cccc(C(F)(F)F)c2)c2ccccc21 (stereo not given),inactive,inactive,inactive,inactive,inactive,inactive,inactive,inactive,inactive,inactive
CC1(C)OC(=O)NC1=O,inactive,inactive,inactive,inactive,inactive,inactive,inactive,inactive,inactive,inactive
Cc1cccc(Nc2cc(Cl)nc(SCC(=O)O)n2)c1C,inactive,inactive,inactive,inactive,inactive,inactive,inactive,inactive,inactive,inactive
CC(C)(C)C(=O)NCCCC(=O)O,inactive,inactive,inactive,inactive,inactive,inactive,inactive,inactive,inactive,inactive
COc1ccc2c(c1)C(=O)N(CCc1ccc(S(=O)(=O)NC(=O)NC3CCCCC3)cc1)C(=O)C2(C)C,inactive,inactive,inactive,inactive,inactive,inactive,inactive,inactive,inactive,inactive
Cc1ccc2nc(N)[nH]c(=O)c2c1Sc1ccncc1,12.6 µM (active),–,–,inactive,–,–,7.08 µM (active),–,2 µM (active),–
CSc1ccc2c(c1)C(N1CCN(C)CC1)Cc1ccccc1S2 (stereo not given),–,–,inactive,–,inactive,–,–,–,12.6 µM (active),5.36 µM (active)
Cc1c(O)cccc1C(=O)N[C@@H](CSc1ccccc1)[C@H](O)CN1C[C@H]2CCCC[C@H]2C[C@H]1C(=O)NC(C)(C)C,10 µM (active),10 µM (active),–,–,–,7.94 µM (active),–,12.6 µM (active),10 µM (active),8.49 µM (active)
O=C(O)CN1C(=O)c2cccc3cccc(c23)C1=O,–,inactive,inactive,inactive,inactive,inactive,inactive,inactive,inactive,inactive
CCOc1nc2cccc(C(=O)O)c2n1Cc1ccc(-c2ccccc2-c2nn[nH]n2)cc1,–,inactive,inactive,–,inactive,11.2 µM (active),inactive,–,–,–
[Cl][In]([Cl])[Cl],–,–,–,–,–,–,–,–,–,7.57 µM (active)
CNCCCC1c2ccccc2C=Cc2ccccc21,–,inactive,–,–,inactive,inactive,inactive,inactive,–,0.51 µM (active)
CCN(CC)CCNC(C(=O)OCCC(C)C)c1ccccc1 (stereo not given),–,inactive,–,–,–,inactive,–,–,10 µM (active),4.78 µM (active)

Structure (SMILES),Potency (P94_40),Potency (PAD),Potency (PC15),Potency (PC26),Potency (PC49),Potency (SC27B),Potency (TAB109),Potency (TAB113),Potency (TAB165),Potency (W2)
CNCCC(Oc1ccc(C(F)(F)F)cc1)c1ccccc1 (stereo not given),–,–,–,–,–,–,–,–,11.2 µM (active),3.79 µM (active)
CCCCN(CCCC)CC(O)c1cc(Cl)cc2c1-c1ccc(Cl)cc1/C2=C/c1ccc(Cl)cc1 (stereo not given),0.005 µM (active),0.0056 µM (active),0.0112 µM (active),–,–,0.0112 µM (active),0.0126 µM (active),0.0056 µM (active),0.0079 µM (active),–
OCc1cc(C(O)CNCCCCCCOCCCCc2ccccc2)ccc1O (stereo not given),inactive,inactive,–,–,inactive,inactive,–,inactive,–,–
CC(C(O)c1ccc(O)cc1)N1CCC(Cc2ccccc2)CC1 (stereo not given),–,–,–,–,inactive,–,–,–,8.91 µM (active),4.26 µM (active)
CN(C)CCCN1c2ccccc2Sc2ccc(Cl)cc21,–,10 µM (active),10 µM (active),6.75 µM (active),7.08 µM (active),–,–,–,8.91 µM (active),1.07 µM (active)
NC(=O)N/N=C/c1ccc([N+](=O)[O-])o1,–,–,–,–,–,12.6 µM (active),12.6 µM (active),–,–,9.53 µM (active)
Nc1ccc(S(=O)(=O)Nc2ccc(Cl)nn2)cc1,–,–,–,inactive,–,–,–,–,1 µM (active),inactive
CSc1ccc2c(c1)N(CCC1CCCCN1C)c1ccccc1S2 (stereo not given),7.08 µM (active),8.91 µM (active),10 µM (active),–,–,12.6 µM (active),8.91 µM (active),10 µM (active),12.6 µM (active),6.75 µM (active)
OCCN1CCN(CCCN2c3ccccc3Sc3ccc(Cl)cc32)CC1,–,–,3.16 µM (active),–,–,–,–,–,–,3.22 µM (active)
CN1CCC[C@@H]1Cc1c[nH]c2ccc(CCS(=O)(=O)c3ccccc3)cc12,–,–,–,–,–,inactive,–,inactive,–,4.78 µM (active)
C[C@]12C[C@H](O)[C@H]3[C@@H](CCC4=CC(=O)CC[C@@]43C)[C@@H]1CC[C@@H]2C(=O)CO,–,–,inactive,inactive,–,–,–,–,–,inactive
c1ccc(CN(CC2=NCCN2)c2ccccc2)cc1,–,–,–,–,3.16 µM (active),–,–,–,–,7.57 µM (active)
CCN(CC)CCNC(=O)c1c(C)[nH]c(/C=C2\C(=O)Nc3ccc(F)cc32)c1C,7.94 µM (active),5.01 µM (active),8.91 µM (active),5.36 µM (active),–,12.6 µM (active),8.91 µM (active),10 µM (active),7.08 µM (active),4.26 µM (active)
CN(C)CCN(Cc1ccccc1)c1ccccn1,inactive,inactive,inactive,–,inactive,inactive,–,inactive,inactive,–
COCCOC(=O)C1=C(C)NC(C)=C(C(=O)OC/C=C/c2ccccc2)C1c1cccc([N+](=O)[O-])c1 (stereo not given),–,8.91 µM (active),–,–,inactive,10 µM (active),–,–,12.6 µM (active),9.53 µM (active)
CN1CCCCC1CCN1c2ccccc2Sc2ccc(S(C)=O)cc21 (stereo not given),–,inactive,–,–,inactive,–,–,inactive,–,1.9 µM (active)
CNC(=O)Oc1ccc2c(c1)[C@]1(C)CCN(C)[C@@H]1N2C,1.58 µM (active),1.41 µM (active),1.78 µM (active),–,2 µM (active),–,2.24 µM (active),–,1.58 µM (active),1.51 µM (active)
COc1ccc2[nH]c(S(=O)Cc3ncc(C)c(OC)c3C)nc2n1 (stereo not given),8.91 µM (active),4.47 µM (active),–,–,7.94 µM (active),8.91 µM (active),8.91 µM (active),8.91 µM (active),7.94 µM (active),9.53 µM (active)
NCCNCCNCCN,–,inactive,inactive,inactive,inactive,inactive,inactive,inactive,inactive,inactive
Oc1ccc(C(O)CNCCCCCCNCC(O)c2ccc(O)c(O)c2)cc1O (stereo not given),–,–,–,–,inactive,–,–,–,11.2 µM (active),16.9 µM (active)
CC(C)(C)C(=O)C(Oc1ccc(Cl)cc1)n1ccnc1 (stereo not given),7.94 µM (active),8.91 µM (active),–,16.9 µM (active),–,–,10 µM (active),10 µM (active),7.08 µM (active),6.01 µM (active)
CN1CCN(C2Cc3ccccc3Sc3ccc(Cl)cc32)CC1 (stereo not given),inactive,–,inactive,–,–,–,–,–,12.6 µM (active),3.79 µM (active)
CCOC(CN1CCN(CC(C)C(=O)c2ccccc2)CC1)c1ccccc1 (stereo not given),–,inactive,inactive,–,inactive,inactive,–,–,–,10.7 µM (active)
NC1CCN(c2cccc(Cl)n2)CC1,–,inactive,inactive,inactive,inactive,inactive,inactive,inactive,inactive,6.01 µM (active)
CCCc1c(OCCCCc2nn[nH]n2)ccc(C(C)=O)c1O,inactive,inactive,inactive,inactive,–,inactive,inactive,inactive,inactive,–
